# Measured values: PMC4336329 (PLoS ONE, 2015)
# Hit rate of the full screen: of about 310,000 compounds, about 14,000 (4.5%) showed an effect of 50% or more. The effect is printed as a negative number. The entries come from a sample that favours strong results as a whole.
# Molecular target: human ether-à-go-go-related gene (hERG) potassium channel (human, UniProt Q12809)
# Assay: primary screen, population patch clamp on CHO cells stably expressing hERG; higher = less effect of the substance
# 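Note: peak tail current of the secondary pulse compared with the same well before compound.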
# human ether-à-go-go-related gene (hERG) potassium channel, sequence (Q12809 whole entry, looked up): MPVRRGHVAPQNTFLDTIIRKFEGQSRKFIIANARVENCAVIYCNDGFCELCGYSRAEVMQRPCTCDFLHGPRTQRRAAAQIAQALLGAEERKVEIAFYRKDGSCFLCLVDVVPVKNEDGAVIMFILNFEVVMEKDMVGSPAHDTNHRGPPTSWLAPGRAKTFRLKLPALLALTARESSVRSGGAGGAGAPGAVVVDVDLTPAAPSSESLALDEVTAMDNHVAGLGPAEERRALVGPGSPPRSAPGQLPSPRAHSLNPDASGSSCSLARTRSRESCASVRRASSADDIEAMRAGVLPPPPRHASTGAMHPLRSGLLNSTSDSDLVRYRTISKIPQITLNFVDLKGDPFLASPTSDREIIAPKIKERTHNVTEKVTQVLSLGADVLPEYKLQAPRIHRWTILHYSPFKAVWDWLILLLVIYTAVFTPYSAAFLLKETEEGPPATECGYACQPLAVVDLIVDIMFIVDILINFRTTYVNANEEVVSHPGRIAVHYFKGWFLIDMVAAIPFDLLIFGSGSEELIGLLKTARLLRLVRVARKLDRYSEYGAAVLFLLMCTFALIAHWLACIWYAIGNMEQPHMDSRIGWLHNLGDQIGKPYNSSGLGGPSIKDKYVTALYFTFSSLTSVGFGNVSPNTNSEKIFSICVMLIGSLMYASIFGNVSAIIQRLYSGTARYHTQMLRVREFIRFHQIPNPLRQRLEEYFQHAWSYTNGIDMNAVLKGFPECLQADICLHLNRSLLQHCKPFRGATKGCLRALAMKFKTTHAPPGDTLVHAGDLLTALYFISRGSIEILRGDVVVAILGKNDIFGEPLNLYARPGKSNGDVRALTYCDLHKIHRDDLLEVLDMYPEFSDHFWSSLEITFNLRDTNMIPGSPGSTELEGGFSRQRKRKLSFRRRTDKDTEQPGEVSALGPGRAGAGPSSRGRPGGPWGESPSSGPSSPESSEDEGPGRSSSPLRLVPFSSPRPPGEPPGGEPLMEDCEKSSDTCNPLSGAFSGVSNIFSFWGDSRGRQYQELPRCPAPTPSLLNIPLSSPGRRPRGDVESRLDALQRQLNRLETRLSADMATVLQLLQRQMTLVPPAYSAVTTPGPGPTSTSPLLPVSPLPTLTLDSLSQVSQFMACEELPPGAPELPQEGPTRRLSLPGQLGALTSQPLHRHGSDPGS
row,SMILES,"hERG current change (%, negative = inhibition) at 10uM [%]"
1,Cc1cc(C)nc(SCc2nnc(SCC(=O)NCc3ccco3)n2-c2ccccc2)n1,-14.5
2,O=C(CN1CCCC1)N1CCCc2ccccc21.O=C(O)C(=O)O,13.8
3,CC(=O)Nc1cccc(-c2cnc3ccccc3n2)c1,-9.95
4,COc1ccccc1CN1C[C@@H]2C[C@@H](c3ccccc3OC)N3CCC[C@@]23C1=O,-14
5,CCOc1ccc(-c2cc(C(=O)NCCCn3ccnc3)c3cc(Br)ccc3n2)cc1,7.06
6,Cc1ccc(C(=O)NC(=S)NNS(=O)(=O)c2ccc(C)cc2)cc1,3.32
7,O=C(/C=C/c1ccco1)Nc1cccc2cccnc12,-1.87
8,COc1ccc(NC(=O)CCNS(=O)(=O)c2cc(Br)cnc2N)c(OC)c1,8.51
9,O=C1C2C3c4ccccc4C(c4ccccc43)C2C(=O)N1Cc1ccco1 (stereo not shown),5.12
10,COc1cc(CNCc2cccnc2)ccc1OCc1ccccc1.Cl,-21.8
11,Cc1cc(C2(c3ccc(O)c(C)c3)C(=O)N(C)c3ccc(Br)cc32)ccc1O,-2.28
12,CCOc1ccc(-n2c(-c3ccccc3)c[n+]3c2CCCCC3)cc1.[Br-],-67
13,CC(=O)c1c(C)[n+]([O-])c2ccc3c(non3O)c12,13.6
14,CCN1CCN(C(CNS(=O)(=O)c2ccccc2)c2ccccc2)CC1 (stereo not shown),-34.8
15,COc1ccc(-c2ncc(CN3CCC(CO)(Cc4cccc(OC)c4)CC3)cn2)cc1,-4.79
16,CCOc1ccc(CN2CCC(C(=O)N3CCN(c4ccccc4F)CC3)CC2)cc1OC.O=C(O)C(=O)O,-64.8
17,CCc1ccc(-c2nc(CN3CCC(C(=O)NCc4ccco4)CC3)c(C)o2)cc1,-66.3
18,COc1ccc(C(CNC(=O)c2cccc(S(=O)(=O)Nc3ccccc3OC)c2)N2CCCC2)cc1 (stereo not shown),-56.6
19,CC1CC(C)CN(C(=O)COC(=O)c2ccc3c(c2)C(=O)N(Cc2ccco2)C3=O)C1 (stereo not shown),-68.7
20,COc1ccc(-c2noc(CCC(=O)NCC3CCN(Cc4cccc(C)c4)CC3)n2)cc1,-60.3
21,O=C(CN(c1ccc([N+](=O)[O-])cc1)S(=O)(=O)c1ccccc1)N1CCCCC1,-61.9
22,COc1ccc(OC)c(C2=Nn3c(nnc3-c3cc(OC)c(OC)c(OC)c3)SC2)c1,-21

row,SMILES,"hERG current change (%, negative = inhibition) at 10uM [%]"
1,Cc1ccc(C)c(SCC(=O)Nc2nnc(-c3ccccc3)o2)c1,14.1
2,N#C/C(=C/c1ccccc1)C(=O)OCC(=O)Nc1ccccc1[N+](=O)[O-],8.46
3,CCOc1ccc(NC(=S)NCCN2CCN(Cc3ccccc3)CC2)cc1,-62.3
4,O=C(Nc1ccc(-c2csnn2)cc1)C(Cl)(Cl)Cl,17.5
5,CCOC(=O)C1=CN(CC2CCCO2)C=C(C(=O)OCC)C1c1ccccc1C(F)(F)F (stereo not shown),-64.7
6,O=C(CSc1nc(-c2ccc(F)cc2)cs1)N1CCc2ccccc21,-1.23
7,CCOC(=O)C1(Cc2ccccc2)CCCN(C(=O)c2ccc(-n3ccnc3)cc2)C1 (stereo not shown),-58.4
8,Cc1ccccc1OCc1nnc(SCC(=O)O)n1-c1cccc(Cl)c1,5.63
9,CCCC(c1nnnn1Cc1cccs1)N1CCN(c2nc3ccccc3s2)CC1 (stereo not shown),-22.4
10,COc1ccc(S(=O)(=O)N2CCN(Cc3ccccc3)CC2)cc1,-19.5
11,CN(c1cccc(NC(=O)CCSc2ccccc2)c1)S(C)(=O)=O,-28.8
12,O=C(Nc1ccc(/C=C/c2nc3ccccc3o2)cc1)c1cccc(C(F)(F)F)c1,0.151
13,O=C(c1csc2c1CCCC2)N1CCN(c2ccccc2)CC1,-14.8
14,CCOc1ccc(S(=O)(=O)N2CCN(C(=O)c3ccncc3)CC2)cc1,4.67
15,COCc1ccc(CN2CCC(N3CCC(C(=O)N4CCCC4)CC3)CC2)o1,8.86
16,COc1cc(OC)c(OC)cc1CCC(C)NCCC(c1ccccc1)c1ccccc1.Cl (stereo not shown),-71.1
17,C=CCn1c(=O)c2ccccc2n2c(SCC(N)=O)nnc12,2.96
18,CCn1nc([N+](=O)[O-])c2c(-c3nc4ccccc4o3)c(N)n(CCCOC)c2c1=O,14.5
19,Cc1ccc2c(c1)CCCN2N=O,0.938
20,CCC(=O)Nc1c2c(nn1-c1cccc(Cl)c1)CS(=O)(=O)C2,-38.7
21,Cl.Clc1ccc(-c2ccc(CNCc3ccccn3)o2)cc1,-52.4
